The results in this text go back to PubChem BioAssay (EPA / NIEHS).

In general, AC50 refers to the concentration giving half of the maximal activity seen.

Where “and” joins values, the source holds several entries; their conditions need not be identical. Equal values may be shown once. Calls of active or inactive are those of the source. The calls were made as follows: active = hit-call score of the fitted dose curve at least 0.9, where 1 is the maximum; inactive = score below 0.9.

Read-out in this experiment: Intercellular Adhesion Molecule 1 (ICAM1), ICAM1 (gene 3383)
Kind of experiment: BSK_KF3CT_ICAM1: BioMAP Diversity Plus: KF3CT Assay for Intercellular Adhesion Molecule 1 (ICAM1) Biomarker Activity (AID 2283067). Conditions: primary human keratinocytes with fibroblasts; actives raise or lower the signal. As for the experimental part: BSK_KF3CT is a cell-based, multiplexed-readout assay that uses keratinocytes and foreskin fibroblasts, a human skin primary cell co-culture, with measurements taken at 24 hours after chemical dosing in a 96-well plate.BSK_KF3CT_ICAM1 is an assay component measured in the BSK_KF3CT assay. It measures ICAM-1 antibody related to regulation of gene expression using ELISA technology.Data from the assay component BSK_KF3CT_ICAM1 was analyzed into 1 assay endpoint. This assay endpoint, BSK_KF3CT_ICAM1, was analyzed with bidirectional fitting relative to DMSO as the negative control and baseline of activity. Using a type of binding reporter, gain or loss-of-signal activity can be used to understand changes in the signaling as they relate to the gene ICAM1. Furthermore, this assay endpoint can be referred to as a primary readout, because this assay has produced multiple assay endpoints where this one serves a signaling function. To generalize the intended target to other relatable targets, this assay endpoint is annotated to the cell adhesion molecules intended target family, where the subfamily is Immunoglobulin CAM.
The levels of cell surface (or secreted, indicated by the prefix "s") biomarker endpoints were measured by ELISA. Overt cytotoxicity to cells in confluent adherent cultures (all systems other than the BT system) was assessed by measuring total protein levels using sulforhodamine B (SRB) staining in parallel cultures at the time of biomarker measurements, indicated as SRB endpoints. For proliferation assays for adherent cell types, individual cell types are cultured at sub-confluence and relative cell numbers quantified by SRB staining at time points optimized for each system (48 h: 3C and CASM3C systems; 72 h: BT and HDF3CGF systems; 96 h: SAg system). SRB was performed by staining cells with 0.1% SRB after fixation with 10% TCA and reading wells at 560 nm.Viability and proliferation of PBMC (T cells) was quantified by Alamar Blue reduction for the SAg and BT systems. For PBMC viability (referred to as PBMC Cytotoxicity within the assay endpoint names), cells were plated (75,000/well in a 96-well plate) and then chemical samples added for 1 h before addition of activators, SEB and TSST-1 (20 ng/mL final concentration each). Cells were incubated for 90 h. Then, Alamar Blue (20 uL/well) (Invitrogen, Cat DAL1100) was added for 6 h, and the plates were read with a fluorescence microplate reader at 546/580 nm (excitation/emission). For PBMC proliferation, cells were plated and activated as above but incubated for only 16 h prior to addition of Alamar Blue. Plates were read after 6 h.
With `CCCCCCCCCCCCCCCC(=O)OC/C=C(C)/C=C/C=C(C)/C=C/C1=C(C)CCCC1(C)C`, the outcome was inactive.
`IC(I)I`: the outcome was inactive.
Consider `CS(=O)(=O)c1ccc(C2=C(c3ccccc3)C(=O)OC2)cc1`, for which the result was inactive.
Same read-out and setting: the same measure for `O=C1OC[C@H](Cc2cccc(O)c2)[C@H]1Cc1cccc(O)c1`: “inactive”.
With `C=C(C)C(=O)OCC(CC)(COC(=O)C(=C)C)COC(=O)C(=C)C`, the result was inactive.
For `COc1ccc(OC)c(N=Nc2c(O)ccc3ccccc23)c1`, the result was inactive.
For `c1ccc(Oc2ccccc2)cc1`, the result was inactive.
`COc1ccc(CCN2CCC(Nc3nc4ccccc4n3Cc3ccc(F)cc3)CC2)cc1`: the outcome was inactive.
In the case of `CN(C)C(=S)SC(=S)N(C)C`, the AC50 is 27.3 µM (active).
For `Clc1cc(Cl)c(-c2c(Cl)c(Cl)cc(Cl)c2Cl)cc1Cl`, the result was inactive.
On to `Oc1c(Cl)cc(Cl)c(Cl)c1Cc1c(O)c(Cl)cc(Cl)c1Cl`, for which the AC50 is 3.14 µM (active).
For `CC(=O)C1(C)CC2=C(CCCC2(C)C)CC1C` (stereo not given), the AC50 is 12.3 µM (active).
Turning to `CCCCCC(C=O)=Cc1ccccc1`, the AC50 is 33.1 µM (active).
For `CCC(C)c1cc([N+](=O)[O-])cc([N+](=O)[O-])c1OC(=O)OC(C)C` (stereo not given), the half-maximal activity concentration (AC50) is 9.58 µM (active).
With `CSCCC=O`, the outcome was inactive.
As for `C1=CC2C3C=CC(C3)C2C1` (stereo not given), the result was inactive.
On the same count and under the same terms, the same measure for `O=C1OC2(c3ccccc31)c1ccc(O)c(Br)c1Oc1c2ccc(O)c1Br`: “inactive”; for `CC(=O)c1c(C)c([N+](=O)[O-])c(C(C)(C)C)c([N+](=O)[O-])c1C`: “inactive”.
As to `CCN(CC)C(=O)N(CC)CC`, the result was inactive.
Regarding `CCCCCCC(CO)CCCC` (stereo not given), the AC50 is 32.9 µM (active) and 37.4 µM (active).
In the case of `C=C(C)C(=O)OCCOCCOCCOCCOC(=O)C(=C)C`, the outcome was inactive.
For the compound `CCOC(=O)C(C#N)=C(c1ccccc1)c1ccccc1`, the outcome was inactive.
The same measure, in the same setting: in the case of `C=C(C)C(=O)OCCOCCOCCOC(=O)C(=C)C` it was “inactive”.
As to `CC(=O)Nc1ccc(C(=O)CCl)cc1`, the concentration at half-maximal activity (AC50) is 26.6 µM (active).
For `Cc1cc(CCC(=O)OCCOCCOCCOC(=O)CCc2cc(C)c(O)c(C(C)(C)C)c2)cc(C(C)(C)C)c1O`, the result was inactive.
For `C=CC(C)(O)CCC=C(C)C` (stereo not given), the outcome was inactive.
On to `C[C@@H]1CCN(C(=O)[C@H](CCCN=C(N)N)NS(=O)(=O)c2cccc3c2NC[C@H](C)C3)[C@@H](C(=O)O)C1`, for which the result was inactive.
As for `c1ccc(CCc2ccccc2)cc1`, the outcome was inactive.
Turning to `CN(C)C(=O)Nc1ccc(Oc2ccc(Cl)cc2)cc1`, the result was inactive.
Turning to `CCCCN(CCCC)C(=O)N(CCCC)CCCC`, the half-maximal activity concentration (AC50) was 8.66 µM (active).
Regarding `O=C1c2ccccc2C(=O)c2c(O)ccc(O)c21`, the result was inactive.
With `CN(c1nccc(=O)[nH]1)C1CCN(c2nc3ccccc3n2Cc2ccc(F)cc2)CC1`, the outcome was inactive.
Regarding `CCCCOC(=O)CCCCCCCC(=O)OCCCC`, the result was inactive.
For `CC1(C)CCC[C@]2(C)[C@H]3CCO[C@]3(C)CC[C@@H]12`, the concentration at half-maximal activity (AC50) is 37.1 µM (active) and 38.1 µM (active).
As to `C=C(C)[C@H]1CC=C(C)C(=O)C1`, the result was inactive.
Turning to `O=CN1CCOCC1`, the result was inactive.
On to `CC(CN=Cc1ccccc1O)N=Cc1ccccc1O` (stereo not given), for which the result was inactive.
The same measure, in the same setting: the same measure for `COc1cc(Cl)c(OC)cc1N`: “inactive”.
`CC(C)(C)CC(C)(C)c1ccc(OCCOCC[N+](C)(C)Cc2ccccc2)cc1`: the AC50 is 9.07 µM (active).
Consider `CC=Cc1ccc(OCC)c(O)c1`, for which the outcome was inactive.
